# Rows were chosen to be rich in hits. Some 13% of all compounds tested hit in one or more screens of this group.
# MARV entry inh – inhibitors of Marburg virus binding or cell entry; Marburg virus pseudotyped entry inhibition, cell reporter; Potency, µM (series often up to 37.8 µM), usual class: inhibitors; actives 1.8% (n = 300,000); calls by dose curve; tested in HEK293 cells
# FMDV inh – antivirals against foot and mouth disease virus. FMDV antiviral cell-based qHTS. Potency, µM (titrated, usually from 57.9 µM), hits mostly inhibitors. actives 1.2% (n = 410,000). AID 1159524; calls by dose curve; tested in HEK293T cells; also: read-out not given here; nearly all actives have a fitted effect of over 45% in size
# Lassa entry inh – blocks Lassa virus binding to or entry into cells; Lassa virus pseudotype entry inhibition, cell reporter; Potency, µM (titrated, usually from 37.9 µM), hits mostly inhibitors; actives 1.2% (n = 300,000); AID 540256; calls by dose curve; tested in HEK293 cells; also: nearly all actives have a fitted effect of over 50% in size
# HCV inh – HCV inhibition; AID 651820; Potency, µM (doses to about 41.8 µM), most hits filed as inhibitors; Huh7.5.1 HCVcc-Cre infection, luciferase reporter, 44 h; actives 3.4% (n = 340,000); active = well fitted inhibition curve with a large enough effect; inconclusive = small, poorly fitted or top-dose-only effect, or another doubt; inactive = no such curve, though single readings can be large or run the other way
#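 A cell-based infection assay in which seeded cells (1,000 per well) receive test compound after 4 h, are inoculated with HCVcc-Cre at approximately 0.5 moi, and are incubated 44 h before luminescence detection.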
# Cycloheximide cs – counter-screen hit for Shiga toxin inhibitors, cycloheximide; cell reporter, cycloheximide protein synthesis inhibition counterscreen; max response, %; actives 12% (n = 300,000); AID 2314; in the data active = max response mostly above about 13%, no sharp cut-off; inactive = mostly below about 14%; also: read at 38.3 µM for the half of the compounds with a filed dose
# Shiga toxin inh – inhibitors of Shiga toxin in Vero cells; Vero cells, Shiga toxin protein synthesis inhibition reporter; inhibition, % at 38.7 µM; actives 9.2% (n = 290,000); AID 2315; in the data active = inhibition mostly above about 28%, no sharp cut-off; inactive = mostly below about 43%
# A number is an active result; - = inactive; ? = inconclusive; . = no result shown.
SMILES,MARV entry inh,FMDV inh,Lassa entry inh,HCV inh,Cycloheximide cs,Shiga toxin inh
Cc1ccc(NC(=O)CN2C(=O)COc3ccc(S(=O)(=O)N4CCOCC4)cc32)cc1N(C)C,-,-,-,-,-,-
COc1ccc(N2CCN(C(=O)COCC(=O)O)CC2)cc1,-,-,-,-,-,-
c1ccc(COc2ccc(CNCc3cccnc3)cc2)cc1,?,-,-,-,30,-
CC(C)CN(Cc1cc(=O)oc2cc(-c3ccccc3)c(O)cc12)CC(C)C,.,-,.,14µM,-,-
O=c1[nH]c2ccc(NC(=S)Nc3ccc(Cl)cc3)cc2[nH]1,-,-,-,-,-,-
CCOC(=O)c1ccc2nc(C)c(C)nc2c1,-,-,?,-,-,61.1
O/N=C/c1cn(-c2ccccc2)nc1-c1ccc2c(c1)OCCO2,-,-,-,-,-,-
CCN(CC)C1=N/C(=C\c2ccc(OC)cc2)C(=O)N1c1ccccc1,?,?,0.891µM,?,-,-
O=C(CC(Nc1ccc(Cl)cc1Cl)C(=O)O)c1ccccc1 (centres undefined),.,?,.,-,65.1,155.3
Cc1cccc(C2C3=C(Nc4[nH]n(-c5ccccc5)c(=O)c42)c2ccccc2C3=O)c1 (centres undefined),-,-,-,-,-,-
O=C(c1ccco1)N1CCN(C(=O)c2ccccc2Oc2ccccc2)CC1,-,.,?,-,-,-
CC(C)CCNC(=O)c1ccc(-c2ccccc2)cc1,.,.,.,.,36,84
CN(C)C(=O)Oc1ccc([N+](=O)[O-])cc1,-,-,-,-,-,-
O=C(c1cccc(F)c1)N1CCc2ccccc2C1,-,-,-,-,40,55
CS(=O)(=O)/C(C#N)=C\c1cnc(S(=O)(=O)c2ccccc2)s1,.,.,.,.,31.4,-
CCCCC(CC)c1nnc(NC(=O)c2cccs2)s1 (centres undefined),.,-,.,-,-,-
CC(C)(C)NC(=O)[C@H]1CC[C@H]2[C@@H]3CC[C@H]4NC(=O)C=C[C@]4(C)[C@H]3CC[C@]12C,?,-,.,-,-,-
CCCOc1ccc(C(=O)OCC(=O)NCCc2ccc(OCC)c(OCC)c2)cc1OC,-,-,-,?,-,-
O=C(Nc1ccc(Cc2ccncc2)cc1)c1ccc(S(=O)(=O)N2CCCC2)cc1,?,16µM,?,5µM,-,-
CCC1CN(CC(=O)NCc2cccc(Br)c2)c2ccccc2S1 (centres undefined),.,-,-,.,.,.
CCOC(=O)C1=C(CC)OC(N)=C(C#N)C1c1cccs1 (centres undefined),-,.,-,-,-,-
NC(c1ccccc1)c1csc(Nc2ccccn2)n1 (centres undefined),.,-,.,.,.,.
CC(=O)Cc1nsc(Nc2ccc(Cl)cc2)n1,?,-,-,-,61,86
CCCCC(=O)NCc1nc2cccnc2n1Cc1ccc(OC)cc1,.,?,-,.,.,.
Cn1cc([N+](=O)[O-])c(C(=O)NNC(=O)c2ccc([N+](=O)[O-])cc2)n1,.,-,.,-,-,-
SMILES,MARV entry inh,FMDV inh,Lassa entry inh,HCV inh,Cycloheximide cs,Shiga toxin inh
O=C1c2cccnc2C(=O)N1CO,-,-,-,-,-,-
Cc1ccccc1-c1noc(-c2ccccc2C(=O)NCC2CCCO2)n1 (centres undefined),.,-,.,-,-,-
CCN(CC)S(=O)(=O)c1ccc(N2CCOCC2)c(NS(=O)(=O)c2ccc(C(C)C)cc2)c1,-,-,-,-,-,-
C/C(CC(=O)Nc1ccccn1)=N\NC(=O)c1cccc(C)c1,-,-,-,-,21,40
C=CCn1c(-c2ccc(Cl)cc2)c[nH]c1=S,?,-,-,-,-,-
COc1cccc(-c2noc(-c3cccs3)n2)c1,?,-,?,-,39.0,53.6
COc1ccccc1C1=NC(c2ccc(F)cc2)N=C1C (centres undefined),?,-,?,-,28.1,87.9
COCC(=O)Nc1ccc(OCc2ccccc2)cc1,?,-,-,-,37.6,60.7
C(=N\Nc1nc2ccccc2s1)/c1cccs1,?,-,?,?,50,103
Cc1c(C)c2ccc(O[C@@H]3O[C@H](CO)[C@@H](O)[C@H](O)[C@H]3O)c(C)c2oc1=O,?,-,?,-,-,-
COc1ccc(OC)c(C(C)NC(=S)NC2CCCCC2)c1 (centres undefined),.,-,.,?,-,-
Cc1cn([C@H]2C[C@H](O)[C@@H](CCC(=O)NCc3cccs3)O2)c(=O)[nH]c1=O,.,-,.,.,.,.
COc1ccc(N(C(=O)c2snc(C(N)=O)c2N)C(C(=O)NCc2ccccc2)c2ccc(O)cc2)cc1 (centres undefined),-,-,0.73µM,?,-,-
Cc1cccc(C(=O)NNc2ncnc3c2cnn3C)c1,-,-,-,-,30.0,-
Nc1c(C(=O)c2cccs2)oc2ccccc12,?,-,-,?,26.4,98.8
Cn1cnc2cc(NC(=O)c3ccc(Cl)cc3)ccc21,.,-,.,-,27,55
CN=C(c1ccc(C)cc1)n1c(=S)nc(-c2ccc(C)cc2)n(C)c1=S,-,-,-,-,43,85
c1ccc(CN2CCN(C3CCCSc4ccccc43)CC2)cc1 (centres undefined),16µM,?,?,-,.,.
COc1cc(CC2C(=O)OCC2C(=O)c2ccc3c(c2)OCO3)cc(OC)c1OC (centres undefined),-,-,-,-,.,.
Cc1ccc(C(=O)NCC(=O)Nc2cc(C)ccn2)cc1,?,-,-,-,.,.
CCn1c(Cc2ccc(OC)cc2)nnc1SCC(=O)NC1CC1,?,-,-,-,-,-
COc1cc(C2C(C#N)=C(N)Oc3n[nH]c(C)c32)ccc1OC(=O)c1ccccc1 (centres undefined),-,.,-,-,-,-
CCn1cc(/C=N\NC(=O)c2cc(-c3ccccc3OC)nc3ccccc23)c(C)n1,?,-,-,-,-,-
COc1ccc(/C=C(\C#N)C(=O)Nc2ccc3[nH]c(=O)[nH]c3c2)cc1,.,-,.,-,-,-
S=C1NC[C@H](Cc2cccc3ccccc23)N1CC1CCCCC1,.,-,.,2.82µM,-,-
SMILES,MARV entry inh,FMDV inh,Lassa entry inh,HCV inh,Cycloheximide cs,Shiga toxin inh
NC(N)=Nc1ccc2[nH]c3c(c2c1)C[C@@]1(O)[C@H]2Cc4ccc(O)c5c4[C@@]1(CCN2CC1CC1)[C@H]3O5,25.9µM,?,2.31µM,?,-,-
COc1cccc2c1C(=O)c1c(O)c3c(c(O)c1C2=O)CC(O)(C(C)=O)CC3OC1CC(O)C(O)C(C)O1 (centres undefined),1.41µM,-,?,?,.,.
S=C(Nc1ccc2c(c1)OCCO2)Nc1ccccc1Cl,-,-,-,-,33,48
Cc1nc2ccc(N=NC3=C(O)CCCC3=O)cc2s1,-,-,-,-,50,72
NNc1ccc2c(C(F)(F)F)cc(C(F)(F)F)nc2n1,-,-,-,?,-,-
Oc1ccc(Br)cc1-c1ccnn1-c1ccccc1,8.91µM,?,-,?,-,-

# Source: PubChem (National Center for Advancing Translational Sciences (NCATS))
